This note sets out measurements from PubChem BioAssay (NCATS).

Structures are written as SMILES. Results filed as inconclusive are left out. Activity calls are given as the source filed them. The call rests on the fitted dose curve; in most records, active means well fitted inhibition curve with a large enough effect; inconclusive means small, poorly fitted or top-dose-only effect; inactive means flat fitted curve, though single readings scatter.

What all share (test): qHTS profiling for inhibitors of Plasmodium falciparum proliferation (AID 504749); further: nearly all actives have a fitted effect of over 60% in size
What all share (conditions): P. falciparum in erythrocytes, SYBR Green DNA, 72 h; series mostly up to 28.7 µM
(In qHTS, concentration-response curves come from the screen itself.)

One experiment deals with DIV14. In outline: (§1)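 Infected RBCs, 0.3% parasitemia/2.5% Hct final; cpd 72 h, 37 C, 5% CO2; lysis buffer with saponin/triton/SYBR Green I, o/n RT dark; FI 485/535; norm. to artemisinin (0.29 uM) and DMSO.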
Another experiment has as its system DIV17. In a few lines: as §1
Another experiment has as its system DIV30. In a few lines:
as §1

The test system of a further experiment is Dd2. In outline: as §1
The next experiment deals with ECU. In outline:
as §1

Another experiment deals with FAB9. In outline:
as §1

The next experiment concerns GB4. In a few lines:
as §1

Another experiment relates to HB3. In outline:
as §1

The next experiment has as its system ICS. In a few lines: as §1
The next experiment concerns JCK. In outline: as §1
Potency means the concentration at half of the fitted maximal effect.

Turning to `CCC1(CC)C(=O)C=CNC1=O`, the Potency result in the experiment with DIV14, in the experiment with DIV17, with DIV30, with Dd2, in the experiment with ECU and in the experiment with FAB9 was “inactive” each time. The Potency result in the experiment with GB4, in the experiment on HB3, with ICS and in the experiment with JCK was “inactive” each time.

For `O=C1Nc2ccc(Cl)cc2C(c2ccccc2)=NC1O` (stereo not drawn), the Potency entry in the experiment on DIV14, with DIV17, with DIV30, in the experiment on Dd2, in the experiment with ECU and in the experiment on FAB9 was “inactive” throughout. For the same compound, the Potency result with GB4, in the experiment on HB3, in the experiment on ICS and with JCK was “inactive” in each case.

With `O=C(Nc1ccc(Br)cc1)c1cc(Br)cc(Br)c1O`, the Potency entry with DIV14, in the experiment on DIV17, with DIV30, in the experiment with Dd2, in the experiment on ECU and in the experiment with FAB9 was “inactive” each time. In addition, the Potency entry in the experiment on GB4, in the experiment with HB3, in the experiment with ICS and in the experiment with JCK was “inactive” throughout.

In the case of `CCCC(C)(COC(N)=O)COC(N)=O`, the Potency entry with DIV14, in the experiment on DIV17, with DIV30, with Dd2, with ECU and in the experiment on FAB9 was “inactive” throughout. The Potency entry in the experiment with GB4, in the experiment on HB3, in the experiment on ICS and with JCK was “inactive” each time.

`CN1C(=O)CC(=O)N(c2ccccc2)c2cc(Cl)ccc21`: the Potency result with DIV14, in the experiment with DIV17, with DIV30, with Dd2, in the experiment with ECU and in the experiment with FAB9 was “inactive” each time. Besides, the Potency result with GB4, with HB3, in the experiment on ICS and in the experiment with JCK was “inactive” in each case.

Take `O=C1Nc2ccc(Cl)cc2C(c2ccccc2Cl)=NC1O` (stereo not drawn): the Potency result in the experiment on DIV14, in the experiment on DIV17, in the experiment on DIV30, with Dd2, in the experiment on ECU and in the experiment on FAB9 was “inactive” each time. Moreover, the Potency result with GB4, in the experiment with HB3, in the experiment on ICS and in the experiment on JCK was “inactive” throughout.

On to `O=c1[nH]oc2c1CCNC2`, for which the Potency result in the experiment with DIV14, in the experiment with DIV17, in the experiment on DIV30, in the experiment on Dd2, in the experiment on ECU and in the experiment on FAB9 was “inactive” throughout. Moreover, the Potency result in the experiment on GB4, in the experiment with HB3 and in the experiment on ICS was “inactive” in each case.

Turning to `CC(C)NC(C)C`, the Potency result in the experiment on DIV14, in the experiment with DIV17, in the experiment with DIV30, with Dd2, in the experiment on ECU and with FAB9 was “inactive” each time. The Potency result in the experiment on GB4, in the experiment on HB3, with ICS and in the experiment on JCK was “inactive” each time.

For the compound `CN1CCC(O)(c2ccc(F)cc2)C(C(=O)c2ccc(F)cc2)C1` (stereo not drawn), the Potency result in the experiment on DIV14, in the experiment with DIV17, in the experiment on DIV30, with Dd2, with ECU and in the experiment with FAB9 was “inactive” throughout. For the same compound, the Potency entry in the experiment on GB4, in the experiment on HB3, with ICS and in the experiment with JCK was “inactive” in each case.

As to `Nc1ccccc1C(=O)O`, the Potency result in the experiment with DIV14, in the experiment with DIV17, with DIV30, in the experiment on Dd2, in the experiment on ECU and in the experiment with FAB9 was “inactive” each time. Also, the Potency result in the experiment with GB4, with HB3, with ICS and in the experiment on JCK was “inactive” each time.

With `CCOC(=O)CC(SP(=S)(OC)OC)C(=O)OCC` (stereo not drawn), the Potency entry in the experiment on DIV14, in the experiment with DIV17, in the experiment on DIV30, with Dd2, with ECU and with FAB9 was “inactive” in each case. Moreover, the Potency entry with GB4, in the experiment with HB3, in the experiment on ICS and with JCK was “inactive” each time.

In the case of `NNc1ccccc1`, the Potency result with DIV14, in the experiment on DIV17, in the experiment on DIV30, in the experiment on Dd2, in the experiment on ECU and in the experiment on FAB9 was “inactive” throughout. The Potency result in the experiment with GB4, in the experiment with HB3, with ICS and in the experiment with JCK was “inactive” each time.

Consider `O=P1(N(CCCl)CCCl)NCCCO1` (stereo not drawn), for which the Potency result in the experiment on DIV14, in the experiment on DIV17, with DIV30, with Dd2, with ECU and with FAB9 was “inactive” throughout. Moreover, the Potency entry in the experiment with GB4, in the experiment with HB3, in the experiment with ICS and in the experiment with JCK was “inactive” each time.

For the compound `COP(=S)(OC)SCN1C(=O)c2ccccc2C1=O`, the Potency result in the experiment on DIV14, with DIV17, in the experiment on DIV30, in the experiment with Dd2, with ECU and in the experiment on FAB9 was “inactive” in each case. The Potency result in the experiment with GB4, in the experiment on HB3, with ICS and with JCK was “inactive” in each case.

`COP(=S)(OC)Oc1ccc(SC)c(C)c1`: the Potency result with DIV14, in the experiment with DIV17, with DIV30, in the experiment with Dd2, in the experiment on ECU and in the experiment with FAB9 was “inactive” in each case. The Potency entry in the experiment on GB4, in the experiment with HB3 and with ICS was “inactive” each time.

Consider `COP(=S)(OC)Oc1ccc(S(=O)(=O)N(C)C)cc1`, for which the Potency result in the experiment with DIV14, in the experiment on DIV17, in the experiment with DIV30, with Dd2, with ECU and in the experiment with FAB9 was “inactive” each time. Moreover, the Potency result in the experiment on GB4, in the experiment on HB3, with ICS and with JCK was “inactive” each time.

Consider `CN1C[C@H](C(=O)N[C@]2(C)O[C@@]3(O)[C@@H]4CCCN4C(=O)[C@H](Cc4ccccc4)N3C2=O)C=C2c3cccc4[nH]cc(c34)C[C@H]21`, for which the Potency was 536 nM (active) in the experiment on DIV14; 338 nM (active) in the experiment on DIV17; 1690 nM (active) in the experiment on DIV30; 141 nM (active) in the experiment with Dd2; 316 nM (active) in the experiment on ECU; 6310 nM (active) in the experiment on FAB9. Besides, the Potency in the experiment with GB4 is 1690 nM (active); in the experiment with HB3 it was 447 nM (active); in the experiment on ICS, 39.8 nM (active); with JCK it was 7080 nM (active).

Turning to `CN1C(=O)C(O)N=C(c2ccccc2)c2cc(Cl)ccc21` (stereo not drawn), the Potency result in the experiment on DIV14, with DIV17, in the experiment with DIV30, in the experiment with Dd2, in the experiment on ECU and in the experiment on FAB9 was “inactive” in each case. Moreover, the Potency result in the experiment on GB4, in the experiment on HB3, with ICS and in the experiment on JCK was “inactive” in each case.

Consider `NC(=O)CS(=O)C(c1ccccc1)c1ccccc1` (stereo not drawn), for which the Potency entry with DIV14, in the experiment on DIV17, in the experiment on DIV30, in the experiment on Dd2, in the experiment with ECU and with FAB9 was “inactive” in each case. The Potency result in the experiment with GB4, in the experiment with HB3, with ICS and in the experiment with JCK was “inactive” throughout.

As to `O=c1oc2ccccc2c(O)c1Cc1c(O)c2ccccc2oc1=O`, the Potency result with DIV14, in the experiment with DIV17, with DIV30, in the experiment with Dd2, in the experiment on ECU and with FAB9 was “inactive” each time. In addition, the Potency entry in the experiment on GB4, in the experiment with HB3, in the experiment on ICS and in the experiment with JCK was “inactive” each time.
